Assay outcomes (PubChem BioAssay)
DT40 TDP1 CPT: growth inhibition of DT40 Tdp1-/-;hTDP1 cells with camptothecin (screen for TDP1 inhibitors) | 420,000 compounds, 12% hits | chicken DT40 Tdp1-/-;hTDP1 cells + 20 nM CPT, ATP luminescence, 48 h | AID 686979 | Potency, µM (titrated, usually from 46.2 µM), for inactives: at the highest dose activity change, negative = growth inhibition, most hits filed as inhibitors; also: potency is read from the fitted curve at half-maximal effect; nearly all actives have a fitted effect of over 55% in size
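Cell growth measured by CellTiter-Glo luminescence after a minimum 48 h, 37 C compound exposure with 20 nM CPT in Tdp1-knockout DT40 cells stably expressing hTDP1, seeded 400/well; qHTS titration format.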
HT1080-NT tox: kills 2HG-producing HT-1080-NT fibrosarcoma cells; HT-1080-NT fibrosarcoma viability, CellTiter-Glo ATP luminescence, 48 h; Potency, µM (series often up to 46.1 µM), inactives show top-dose activity, negative = less viability, most hits filed as cytotoxic; 360,000 compounds, 1.6% hits;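 also: NT is the 2HG producing partner of a matched IDH1 knockdown line; potency is read from the fitted curve at half-maximal effect; 0% = DMSO-treated cells and -100% = media-only wells without cells; nearly all actives have a fitted effect of over 55% in size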
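Compounds were tested in concentration-response format on HT-1080-NT cells for 48 hours at 37 degrees C. Cell viability came from CellTiter-Glo luminescence; curves were classified by r2, response magnitude and activity.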
IL-1B inflam inh: blocks inflammasome-driven IL-1 beta release | THP-1 LPS/ATP IL-1B secretion, AlphaLISA, 16 h; active compounds read low | activity change, % at 57.5 µM | 360,000 compounds, 4.7% hits | AID 743279; in the data active = activity change below about -50%; inconclusive = mostly about -30% to -49%
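Secreted IL-1B measured by AlphaLISA bead assay after 16 h compound exposure of THP-1 cells; compounds (final up to 57.5 uM) added 1 h before LPS (250 ng/mL) and ATP (1.25 mM) stimulation; lower signal means less secretion.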
ALOX12 inh: blocks human arachidonate 12S-lipoxygenase; Potency, µM (doses to about 108 µM), for inactives: at the top dose activity change, negative = inhibition, usual class: inhibitors; P18054; AID 1671190; purified 12hLO, xylenol orange hydroperoxide absorbance; 580,000 compounds, 1.1% hits; also: potency is read from the fitted curve at half-maximal effect
Target sequence (P18054 whole entry, looked up): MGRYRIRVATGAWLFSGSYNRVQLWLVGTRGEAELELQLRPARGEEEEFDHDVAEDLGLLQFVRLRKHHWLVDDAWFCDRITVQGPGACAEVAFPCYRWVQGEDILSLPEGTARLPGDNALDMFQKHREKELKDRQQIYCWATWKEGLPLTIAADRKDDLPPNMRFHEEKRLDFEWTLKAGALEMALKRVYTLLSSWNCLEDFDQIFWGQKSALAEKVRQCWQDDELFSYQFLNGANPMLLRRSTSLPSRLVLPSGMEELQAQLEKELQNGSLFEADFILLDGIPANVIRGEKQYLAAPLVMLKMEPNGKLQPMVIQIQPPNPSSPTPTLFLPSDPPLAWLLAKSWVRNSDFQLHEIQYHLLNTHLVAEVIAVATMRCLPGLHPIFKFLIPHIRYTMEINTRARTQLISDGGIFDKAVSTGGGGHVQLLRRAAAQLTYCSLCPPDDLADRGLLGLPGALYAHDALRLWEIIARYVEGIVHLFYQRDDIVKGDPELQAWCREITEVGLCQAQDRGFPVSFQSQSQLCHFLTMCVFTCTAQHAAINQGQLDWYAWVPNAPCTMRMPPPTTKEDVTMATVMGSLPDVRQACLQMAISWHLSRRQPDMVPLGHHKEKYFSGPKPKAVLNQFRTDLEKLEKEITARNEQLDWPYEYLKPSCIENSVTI
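Purified human 12hLO (150 nM final) in 25 mM Hepes, 0.01% Triton X-100, pH 7.0 was preincubated 15 min at room temperature with compound. Then 40 uM arachidonic acid was added, 30 min. Hydroperoxide was read by Fe-XO absorbance ratio 573/405 nm.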
HT1080 IDH1KD tx: toxicity to HT-1080 IDH1 knockdown cells (counter line); HT-1080 IDH1 knockdown viability, ATP luminescence, 48 h; Potency, µM (highest dose often 46.1 µM), inactives show top-dose activity, negative = toxicity, actives largely listed as cytotoxic; 360,000 compounds, 2% hits;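 also: potency is read from the fitted curve at half-maximal effect; 0% = DMSO wells and -100% = cell-free medium wells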
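After a 2 h attachment period, IDH1KD HT-1080 cells took pin-transferred compound for 48 h at 37 °C; ATP-based luminescence after 10 min room-temperature reagent incubation reported viability.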
TDP1 cell noCPT: qHTS for Inhibitors of human tyrosyl-DNA phosphodiesterase 1 (TDP1): qHTS in cells in absence of CPT; 420,000 compounds, 15% hits; AID 686978, 2013; Potency, µM (highest dose often 46.2 µM), inactives show at the highest dose activity change, negative = growth inhibition, most hits filed as inhibitors; DT40 Tdp1-/- hTDP1 cells, no CPT, ATP luminescence, 48 h; also: potency is read from the fitted curve at half-maximal effect; nearly all actives have a fitted effect of over 55% in size
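Luminescent ATP content (CellTiter-Glo) served as the growth readout. Knockout chicken DT40 cells expressing human TDP1 were exposed to compounds without camptothecin for a minimum 48 hr at 37 °C.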
* marks the source's active call; other numbers are inactive results; ? = inconclusive; . = not tested or not shown; [ ] = dose if it differs, or a comment. The full list was thinned out, with hits kept by preference. Unless noted, calls follow the shape of the dose curve; as a rule, active = well fitted curve in the direction sought with a large enough effect; inconclusive = small, poorly fitted or top-dose-only effect, or another doubt; inactive = no such curve, though single readings can be large; an effect the other way counts as inactive or inconclusive. Unless noted, % is scaled to controls: 0 for no effect and ±100 for the full control effect.

SMILES	DT40 TDP1 CPT	HT1080-NT tox	IL-1B inflam inh	ALOX12 inh	HT1080 IDH1KD tx	TDP1 cell noCPT
Cc1ccccc1-c1cnc2[nH]cc(CC(=O)N3CCOCC3)c2c1	.	.	.	4%[176 µM]	.	.
CCNC(=O)N1CCC([C@H]2[C@@H](OC)C(=O)N2C(C)C)CC1	.	.	.	3%	.	.
Cc1ccc(C(O)(c2ccccc2)c2ccccc2C(C)N(C)C)c(C)c1 (stereo not drawn)	?	?	-68*	-17%	?	18µM*
CN(C(=O)c1cccc(NC(=O)Cc2ccc(NC(=O)C3CCN(C(=O)CCc4ccccc4)CC3)cc2)c1)C1CCCCC1	21µM*	-10%	-9	-28%	-27%	15µM*
CCNC(=S)N(Cc1cccs1)Cc1cc2cc(OCC)ccc2[nH]c1=O	?	4%	-2	-19%	11%	16µM*
Cc1ccc(CN2CCCN(Cc3ccncc3)C(c3ccccc3)CC(=O)NCC2)o1 (stereo not drawn)	.	.	.	62%	.	.
CC1=CC(C)(C)NC(=S)N1c1ccc(Cl)cc1	-22%	-11%	-14	-8%	2%	?
CC(O)(c1cccc(F)c1)c1nc(-c2ccccc2)cs1 (stereo not drawn)	21µM*	?	25	10µM*	?	18µM*
O=[N+]([O-])c1cc(S(=O)(=O)c2ccc(N3CCCCC3)c([N+](=O)[O-])c2)ccc1N1CCCCC1	?	-3%	-8	-6%	0%	21µM*
CCOc1ccc(-c2nc(N)ncc2-c2ccccc2)c(O)c1	21µM*	?	?	9%	?	15µM*
Cc1ccc(-c2noc(CN3CCCC3c3cccs3)n2)cc1 (stereo not drawn)	.	.	.	-7%	.	.
c1ccc2c(c1)ncn2CCCCOc1ccc2c(c1)CCC2	?	-3%	-29	?	3%	29µM*
Cc1ccc(NC(=O)N(C)CC2CCOC2)c(Cl)c1 (stereo not drawn)	.	.	.	12%	.	.
COc1ccc(-c2ccnc(-n3ncc(C(=O)NCc4ccon4)c3C3CC3)n2)cc1F	?	.	.	26%	.	23µM*
CC(C)c1ccc(OCC(=O)Nc2ccc3oc(-c4cccnc4)nc3c2)cc1	.	.	.	-22%	.	.
Cc1ccc2nc(NC(=O)C3CCN(c4ncnc5sc(C)c(C)c45)CC3)sc2c1	13µM*	-5%	6	.	-2%	?
O=C(Nc1cccc2[nH]ccc12)C(=O)NC(c1ccccc1)c1ccccc1	.	.	.	23%	.	.
O=C(N/N=C(\c1ccccc1)c1ccccn1)c1cccc([N+](=O)[O-])c1	1.2µM*	?	24	.	?	1µM*
CCOc1cc(C(=O)N2CCN(c3cc(-c4ccc(Cl)cc4)[nH]n3)CC2)cc(OCC)c1OCC	.	.	.	7%	.	.
CCOc1c(Br)cc(C(=O)OC(C)C(=O)c2ccc(F)c(F)c2)cc1OC (stereo not drawn)	.	.	.	-25%	.	.
COc1ccc(S(=O)(=O)N[C@H]2CC[C@H](CCNC(=O)c3ccccc3F)O[C@@H]2CO)cc1	-26%	18%	-77*	-23%	12%	-14%
Cc1c(C(=O)NCc2cccnc2)sc2nc(-c3ccccc3)cn12	-10%	.	5	4%	.	16µM*
Cc1cccc(CSc2cccc3cccnc23)c1	4.1µM*	?	-110*	1%	?	3.7µM*
O=C(NCC(=O)N1CCN(S(=O)(=O)c2ccc3ccccc3c2)CC1)c1ccc2c(c1)OCO2	.	.	.	16%	.	.
CC(=O)c1sc(NC(=O)C2(F)C(F)(F)C(F)(F)C(F)(F)C(F)(F)C2(F)F)nc1C	4.1µM*	7.1µM*	-88*	-4%[57.4 µM]	7.1µM*	5.8µM*
SMILES	DT40 TDP1 CPT	HT1080-NT tox	IL-1B inflam inh	ALOX12 inh	HT1080 IDH1KD tx	TDP1 cell noCPT
Cn1ncc(N2CCCC(CC(=O)Nc3ccc(F)c(F)c3)C2)cc1=O (stereo not drawn)	.	.	.	0%	.	.
O=C(CCC1CCCC1)NC1CCN(C(=O)N2CC3CC(C2)[C@H]2CCCC(=O)N2C3)CC1 (stereo partly drawn)	.	.	.	1%	.	.
CCCC(=O)Nc1ccc(-c2csc(N/N=C\c3ccncc3)n2)cc1	10µM*	?	?	?	?	8.2µM*
Cc1ccc(C(=O)N2CCN(c3ccc(NC(=S)NC(=O)c4cccs4)cc3)CC2)cc1	?	-14%	-55*	11µM*	-4%	21µM*
COc1ccc(NC(=O)CSc2nc3cc(C)[nH]c3c(=O)n2C)cc1Cl	.	.	.	-3%	.	.
Cc1ccc([C@@H]2CN(C(=O)c3cn(CCN)nn3)C[C@H]2NC(=O)C2CC2)cc1	.	.	.	24%	.	.
O=c1oc2ccc(Cl)cc2cc1-c1csc(Nc2ccc(F)cc2F)n1	.	.	.	-4%	.	.
CC(C)(Oc1nn(CC2CCOCC2)c2ccccc12)C(=O)NCCc1ccccc1	.	.	.	9%[176 µM]	.	.
COc1ccccc1NS(=O)(=O)c1cc(NC(=O)Nc2ccccc2)ccc1N1CCCCC1	18µM*	4%	12	-14%	7%	18µM*
COc1ccc2nc(NC(=O)c3cc(C)oc3C)sc2c1	?	-18%	-10	0%	-21%	?
O=C(NCC1CCCO1)c1ccc(CSc2nc3cccnc3n2Cc2ccc(F)cc2)cc1 (stereo not drawn)	.	.	.	-9%	.	.
O=C(Nc1ccc(N2CCCCCC2)cc1)c1ccccc1Cl	13µM*	12µM*	?	-64%	8.2µM*	16µM*
CCC(C(=O)NCc1cccc(Br)c1)n1nc(C)c2c(C)n(-c3ccccc3)nc2c1=O (stereo not drawn)	23µM*	.	.	-13%	.	?
CSc1nnnn1-c1ccc(C(=O)Nc2ccc(Br)c(C)c2)cc1	.	.	.	-9%	.	.
O=C1CCCC/C=C\C[C@H](CC(=O)N(CCO)Cc2ccccc2)C(=O)NC[C@H](c2ccccc2)O1	?	8%	-7	0%	-9%	?
CCOC(=O)c1cccc(NC(=O)c2ccc3nc(Cc4ccccc4)oc3c2)c1	23µM*	.	.	-2%	.	16µM*
COc1cc(OC)cc(C(=O)c2c(C)c(C#N)c3ccccn23)c1	2.3µM*	?	30	9%	12%	2.3µM*
COc1ccc(N(C(=O)Cc2cccs2)C(C(=O)NC2CCCCC2)c2cccn2C)cc1OC (stereo not drawn)	-1%	1%	-6	0%	0%	-18%
Cc1ccc(CNC(=O)N2CCC(c3noc(-c4cccnc4)n3)C2)cc1 (stereo not drawn)	.	.	.	41%	.	.
